The values below come from paper PMC5700166.

What all share (test): protein-binding microarray (PBM); PBM: ~300 nM protein, 6 mM HEPES pH 7.8, 80 mM KCl, 0.5 mM EDTA, 0.5 mM EGTA, 6% glycerol, 35 ng/ul poly-dIdC, 1% milk, 1 h, room temperature; Ap Aiptasia and Nv Nematostella (sea anemones) / Co Capsaspora / Aq Amphimedon (sponge) / Dm Drosophila / Hu human; RHD is the Rel homology domain; high values mean tight binding
Conditions in all cases: dsDNA, one strand shown

In assay [1] the target is T1, GST-Ap-NF-kB RHD (Exaiptasia pallida (Aiptasia), UniProt A0A913YAJ5 2-422).
T1 sequence: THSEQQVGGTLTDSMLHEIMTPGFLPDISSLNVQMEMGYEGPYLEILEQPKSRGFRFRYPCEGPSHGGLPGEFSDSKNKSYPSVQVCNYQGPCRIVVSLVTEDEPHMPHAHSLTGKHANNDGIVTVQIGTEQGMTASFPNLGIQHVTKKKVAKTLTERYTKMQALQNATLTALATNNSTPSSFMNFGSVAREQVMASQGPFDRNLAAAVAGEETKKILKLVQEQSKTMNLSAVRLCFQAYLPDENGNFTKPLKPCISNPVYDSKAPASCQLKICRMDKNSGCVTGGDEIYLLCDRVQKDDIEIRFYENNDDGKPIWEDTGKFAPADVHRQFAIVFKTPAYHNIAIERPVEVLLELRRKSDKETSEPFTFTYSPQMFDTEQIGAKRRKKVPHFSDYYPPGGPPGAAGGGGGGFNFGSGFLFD

Assay [2] concerns the target T2, GST-Nv-NF-kB (Cys allele) (Nematostella vectensis, UniProt E5G601 2-411).
T2 sequence: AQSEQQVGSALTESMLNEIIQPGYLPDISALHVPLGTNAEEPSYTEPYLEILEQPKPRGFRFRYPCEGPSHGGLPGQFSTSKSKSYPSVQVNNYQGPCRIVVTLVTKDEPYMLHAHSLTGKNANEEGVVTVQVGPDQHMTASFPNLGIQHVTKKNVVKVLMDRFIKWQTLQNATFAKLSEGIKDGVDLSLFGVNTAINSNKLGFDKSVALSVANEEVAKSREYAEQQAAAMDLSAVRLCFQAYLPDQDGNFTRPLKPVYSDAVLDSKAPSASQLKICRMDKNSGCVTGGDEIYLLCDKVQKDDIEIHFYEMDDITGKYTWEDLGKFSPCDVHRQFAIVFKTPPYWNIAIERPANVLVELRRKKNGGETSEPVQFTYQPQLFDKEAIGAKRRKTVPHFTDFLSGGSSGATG

Assay [3] concerns the target T3, GST-Nv-NF-kB (Ser allele) (Nematostella vectensis, UniProt A7UNT2 2-411).
T3 sequence: T2 sequence with Q21R, C66S, S207N, E215Q, V217A, E225K, A268E, D399E

For assay [4], the target named is T4, GST-Co-NF-kB (Capsaspora owczarzaki, UniProt F1ARL5 200-546).
T4 sequence: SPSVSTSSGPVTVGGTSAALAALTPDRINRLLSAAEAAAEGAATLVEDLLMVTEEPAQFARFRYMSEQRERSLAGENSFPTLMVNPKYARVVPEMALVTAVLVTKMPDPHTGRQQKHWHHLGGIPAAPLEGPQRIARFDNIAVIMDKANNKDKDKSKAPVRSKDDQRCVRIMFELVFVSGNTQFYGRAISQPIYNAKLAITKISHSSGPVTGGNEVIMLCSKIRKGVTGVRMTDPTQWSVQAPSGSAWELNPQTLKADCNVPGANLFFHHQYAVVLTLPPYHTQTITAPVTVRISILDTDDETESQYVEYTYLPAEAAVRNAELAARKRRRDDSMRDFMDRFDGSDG

In assay [5] the target is T5, GST-Dm-Relish (Drosophila melanogaster, UniProt Q94527 99-473).
T5 sequence: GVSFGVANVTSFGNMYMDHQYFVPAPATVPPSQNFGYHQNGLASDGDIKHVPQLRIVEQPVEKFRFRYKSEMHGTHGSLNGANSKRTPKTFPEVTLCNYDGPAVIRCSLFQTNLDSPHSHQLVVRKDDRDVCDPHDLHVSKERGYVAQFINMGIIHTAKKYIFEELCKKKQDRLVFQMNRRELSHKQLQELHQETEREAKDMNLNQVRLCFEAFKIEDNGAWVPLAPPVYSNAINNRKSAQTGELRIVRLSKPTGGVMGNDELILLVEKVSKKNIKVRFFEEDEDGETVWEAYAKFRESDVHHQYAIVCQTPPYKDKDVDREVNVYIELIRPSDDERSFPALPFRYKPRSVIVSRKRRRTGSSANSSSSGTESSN

Assay [6] deals with T6, GST-Aq-NF-kB (Amphimedon queenslandica, UniProt A9Y5G7 2-389).
T6 sequence: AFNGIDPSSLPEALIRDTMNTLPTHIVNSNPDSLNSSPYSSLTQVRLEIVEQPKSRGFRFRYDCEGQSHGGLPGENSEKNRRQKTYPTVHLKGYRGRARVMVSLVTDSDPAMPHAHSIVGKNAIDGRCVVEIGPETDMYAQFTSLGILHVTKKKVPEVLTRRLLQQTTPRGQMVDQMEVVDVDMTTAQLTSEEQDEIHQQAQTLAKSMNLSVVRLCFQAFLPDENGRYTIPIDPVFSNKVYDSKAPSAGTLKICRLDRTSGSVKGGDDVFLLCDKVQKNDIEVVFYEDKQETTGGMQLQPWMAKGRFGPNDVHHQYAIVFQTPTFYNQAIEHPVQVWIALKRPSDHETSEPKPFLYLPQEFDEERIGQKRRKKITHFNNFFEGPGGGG

The target in assay [7] is GST-Hu-p50 (Homo sapiens, UniProt P19838 7-356).
Sequence of GST-Hu-p50 (P19838 7-356): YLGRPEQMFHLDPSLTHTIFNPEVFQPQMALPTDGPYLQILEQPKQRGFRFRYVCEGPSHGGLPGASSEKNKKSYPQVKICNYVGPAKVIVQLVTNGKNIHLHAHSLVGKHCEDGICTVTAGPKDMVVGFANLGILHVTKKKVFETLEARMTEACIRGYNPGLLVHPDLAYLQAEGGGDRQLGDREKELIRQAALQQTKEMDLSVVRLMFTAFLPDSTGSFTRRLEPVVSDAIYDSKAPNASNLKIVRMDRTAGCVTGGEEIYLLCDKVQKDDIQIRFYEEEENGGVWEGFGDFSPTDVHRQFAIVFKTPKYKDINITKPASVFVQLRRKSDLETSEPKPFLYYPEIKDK

Changes are numbered by the printed parent chain.

For “CCGATTAACATCAAATTTCCCCTTGATGTTAATCGGGTCTTGATTCGCTTGACGCTGCTG”, the binding signal turned out to be 8.8 z-score in assay [1]; 10.8 z-score in assay [2]; 13.2 z-score in assay [3]; 7.98 z-score in assay [4]; 7.38 z-score in assay [5]; 8.06 z-score in assay [6]. Further, the binding signal in assay [7] turned out to be 7.51 z-score.

Turning to “CCGATTAACATCACATTTTTCCCTGATGTTAATCGGGTCTTGATTCGCTTGACGCTGCTG”, the binding signal in assay [1] came out at 3.43 z-score; in assay [2], 5.03 z-score; in assay [3], 7.3 z-score; in assay [4], 5.64 z-score; in assay [5], 2.56 z-score; in assay [6], 4.26 z-score. The binding signal in assay [7] came out at 3.84 z-score.

As to “CCGATTAACATCACAAAACCCCCTGATGTTAATCGGGTCTTGATTCGCTTGACGCTGCTG”, the binding signal in assay [1] was determined as 9.76 z-score; in assay [2], 9.02 z-score; in assay [3], 10.5 z-score; in assay [4], 3.3 z-score; in assay [5], 10.4 z-score; in assay [6], 7.82 z-score. The binding signal in assay [7] was found to be 8.21 z-score.

For “CCGATTAACATCAGGGGAAATACTGATGTTAATCGGGTCTTGATTCGCTTGACGCTGCTG”, the binding signal in assay [1] is 7.87 z-score; in assay [2] it was 8.59 z-score; in assay [3], 11 z-score; in assay [4], 8.2 z-score; in assay [5], 9.53 z-score; in assay [6], 7.18 z-score. Besides, the binding signal in assay [7] was 6.88 z-score.

Regarding “CCGATTAACATCAGGGCGCCCCCTGATGTTAATCGGGTCTTGATTCGCTTGACGCTGCTG”, the binding signal turned out to be 6.07 z-score in assay [1]; 4.59 z-score in assay [2]; 3.38 z-score in assay [3]; 1.95 z-score in assay [4]; 5.55 z-score in assay [5]; 7.98 z-score in assay [6]. Besides, in assay [7], the binding signal was 4.97 z-score.

With “CCGATTAACATCAGAAATACCCCTGATGTTAATCGGGTCTTGATTCGCTTGACGCTGCTG”, the binding signal was 6.58 z-score in assay [1]; 6.99 z-score in assay [2]; 6.08 z-score in assay [3]; 4.66 z-score in assay [4]; 4.99 z-score in assay [5]; 6.25 z-score in assay [6]. This sequence also gave a binding signal in assay [7] of 5.86 z-score.

For “CCGATTAACATCAAAAAACCCCCTGATGTTAATCGGGTCTTGATTCGCTTGACGCTGCTG”, the binding signal was 12.1 z-score in assay [1]; 11.4 z-score in assay [2]; 12.1 z-score in assay [3]; 5.28 z-score in assay [4]; 11.4 z-score in assay [5]; 9.82 z-score in assay [6]. In addition, the binding signal in assay [7] worked out at 8.38 z-score.

As for “CCGATTAACATCAGGGGGACTACTGATGTTAATCGGGTCTTGATTCGCTTGACGCTGCTG”, the binding signal in assay [1] is 6.49 z-score; in assay [2], 4.44 z-score; in assay [3], 4.46 z-score; in assay [4] it was 4.53 z-score; in assay [5], 6.39 z-score; in assay [6], 5.25 z-score. In assay [7], this sequence yielded a binding signal of 4.55 z-score.

Take “CCGATTAACATCAGGGGGAAACCTGATGTTAATCGGGTCTTGATTCGCTTGACGCTGCTG”: the binding signal in assay [1] stood at 8.24 z-score; in assay [2], 8.06 z-score; in assay [3], 9.71 z-score; in assay [4], 9.35 z-score; in assay [5] it was 7.54 z-score; in assay [6], 7.94 z-score. In assay [7], this sequence displayed a binding signal of 7.23 z-score.

With “CCGATTAACATCAATATTCCCCCTGATGTTAATCGGGTCTTGATTCGCTTGACGCTGCTG”, the binding signal in assay [1] amounted to 8.39 z-score; in assay [2] it was 9.05 z-score; in assay [3] it was 10 z-score; in assay [4] it was 10.4 z-score; in assay [5], 6.05 z-score; in assay [6], 7.05 z-score. In assay [7], this sequence had a binding signal of 7.24 z-score.

“CCGATTAACATCAGACATCCCCCTGATGTTAATCGGGTCTTGATTCGCTTGACGCTGCTG”: the binding signal in assay [1] was found to be 5.54 z-score; in assay [2] it was 5.65 z-score; in assay [3], 5.36 z-score; in assay [4] it was 3.71 z-score; in assay [5], 5.06 z-score; in assay [6], 5.17 z-score. This sequence also came in with a binding signal in assay [7] of 4.88 z-score.

As to “CCGATTAACATCAGGGCAACCCCTGATGTTAATCGGGTCTTGATTCGCTTGACGCTGCTG”, the binding signal in assay [1] worked out at 3.77 z-score; in assay [2], 2.55 z-score; in assay [3] it was 1.13 z-score; in assay [4], 1.28 z-score; in assay [5], 4.15 z-score; in assay [6], 5.95 z-score. In assay [7], the binding signal is 3.08 z-score.
